# The campaign covered roughly 97,000 compounds. About 520 (0.54%) were called active. Shown is part of a subset that was picked to be rich in actives. Unmarked numbers belong to inactive results.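 Rule for the calls: active = inhibition of 50% or more in the single-concentration screen; inactive = inhibition below 50%.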
# Target: Serine/threonine-protein kinase PLK1 (Homo sapiens) (UniProt P53350)
# Assay: human PLK1 kinase inhibitors, primary screen, biochemical, TR-FRET (AID 619);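 note: 0% = DMSO max control and 100% = H-89 dihydrochloride min control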
# Conditions: recombinant PLK1 kinase, TR-FRET peptide phosphorylation; at 10 µM; active compounds read high
# Serine/threonine-protein kinase PLK1 (Homo sapiens), sequence (P53350 whole entry, looked up): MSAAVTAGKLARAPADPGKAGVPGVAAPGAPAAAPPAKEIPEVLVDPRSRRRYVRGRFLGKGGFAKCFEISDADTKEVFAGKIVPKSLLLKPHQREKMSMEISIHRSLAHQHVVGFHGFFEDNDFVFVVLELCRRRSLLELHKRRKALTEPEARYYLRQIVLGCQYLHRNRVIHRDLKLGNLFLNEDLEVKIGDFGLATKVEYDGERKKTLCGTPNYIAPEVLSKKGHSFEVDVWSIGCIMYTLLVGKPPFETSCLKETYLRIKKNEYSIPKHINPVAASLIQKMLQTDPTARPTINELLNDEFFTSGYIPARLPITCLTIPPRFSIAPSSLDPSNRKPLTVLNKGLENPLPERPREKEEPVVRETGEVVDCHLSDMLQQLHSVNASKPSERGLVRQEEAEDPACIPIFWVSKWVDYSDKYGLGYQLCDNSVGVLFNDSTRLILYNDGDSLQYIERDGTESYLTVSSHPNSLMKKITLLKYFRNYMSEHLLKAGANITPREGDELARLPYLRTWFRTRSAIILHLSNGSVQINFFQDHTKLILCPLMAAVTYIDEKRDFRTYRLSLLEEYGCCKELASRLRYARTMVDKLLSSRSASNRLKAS
row,SMILES,inhibition
1,CCCc1nnc(NC(=O)CN2C(=O)c3ccccc3S2(=O)=O)s1,-11%
2,CN1/C(=C\C=C2\N=C(c3ccc(F)cc3)OC2=O)C(C)(C)c2ccccc21,-25.2%
3,COc1ccc(NCc2nnc(SCc3ccccc3)n2-c2ccc(OC)cc2)cc1,-14.5%
4,Cc1onc(-c2ccccc2)c1C(=O)Nc1ccccc1C#N,66.8% (active)
5,O=C(CO/N=C/c1ccccc1O)NNC(=O)c1ccccc1Cl,-11.5%
6,Cc1[nH]n(-c2ccc([N+](=O)[O-])cc2)c(=O)c1C=NCCN1CCN(C(=O)c2ccccc2F)CC1,-16.1%
7,O=C(Nc1cccc(F)c1)c1ccc(S(=O)(=O)N2CCCC2)cc1,72.1% (active)
8,CCC(C)Sc1nc(C)nc2c1c(=O)n(C)c(=O)n2C (configuration not stated),52.6% (active)
9,Cc1ccc(S(=O)(=O)NCC(=O)N2CCN(c3ccccn3)CC2)cc1,-12%
10,Cc1ccc(N2C(=O)S/C(=C/c3cn(C)c4ccccc34)C2=O)cc1,-7.68%
11,Cc1oc2nc(SCC(=O)NCc3cccnc3)nc(N)c2c1C,5.49%
12,COc1ccc(CCN2C(=O)C3CC=C(C)CC3C2=O)cc1OC (configuration not stated),-10.2%
13,CCCCNC(=O)CCn1c(=S)[nH]c2cc3c(cc2c1=O)OCO3,-10.8%
14,Cc1ccc(-n2c(=O)cc(N3CCN(Cc4ccccc4)CC3)[nH]c2=O)cc1,-1.26%
15,CN1CCN(c2cc(=O)n(-c3ccc(Cl)cc3)c(=O)[nH]2)CC1,67.4% (active)
16,Cc1ccoc1C(=O)Nc1cccc(Oc2ccccc2)c1,1.94%
17,Cc1ccc(-n2c(CNc3ccc(F)cc3)nnc2SCC(=O)N2CCOCC2)cc1,-8.34%
18,C/C(=N/NC(=O)c1ccc(NC(=O)c2ccc(F)cc2)cc1)c1ccccc1,-9.91%
19,Cc1ccccc1OCc1nnc(SCC(=O)N2c3ccccc3Sc3ccc(Cl)cc32)o1,3.98%
20,CC(=O)Nc1cccc(NC(=O)c2c(-c3ccccc3)noc2C)c1,-5.51%
21,CC1CC(C)CN(C(=O)CSc2nnc(CSc3ncccn3)n2C)C1 (configuration not stated),-3.56%
22,CC1Cc2ccccc2N1C(=O)c1cc2sccc2n1Cc1ccccc1 (configuration not stated),-10.7%
23,Cc1c(Nc2cc(N3CCCC(C)C3)c3nonc3c2[N+](=O)[O-])c(=O)n(-c2ccccc2)n1C (configuration not stated),-8.74%
24,CC1CCN(S(=O)(=O)c2ccc(S(=O)(=O)NCc3ccco3)cc2)CC1,-3.69%
25,CCCC(=O)C1CCN(Cc2ccccc2)CC1,-5.07%

row,SMILES,inhibition
1,COc1ccc2[nH]cc(/C=C(/C#N)S(=O)(=O)c3ccccc3)c2c1,0.68%
2,CCOc1ccc(CN(Cc2ccco2)S(=O)(=O)c2ccc(-n3cnnn3)c(OC)c2)cc1,-4.62%
3,COC(=O)/C=C/C(=O)NCc1ccco1,-9.17%
4,CCOC(=O)N1CCN(S(=O)(=O)c2ccc(C(=O)Nc3ccc(F)cc3F)cc2)CC1,-7.78%
5,CCOc1ccccc1C1CC(c2ccccc2)Nc2nc(N)nn21 (configuration not stated),64% (active)
6,N#CC1=C(N)N(c2ccccc2)C2=C(C(=O)CCC2)C1c1ccccc1 (configuration not stated),-9.12%
7,CC(C)(C)N1CC(c2nc3ccccc3n2Cc2ccc(F)cc2)CC1=O (configuration not stated),-8.27%
8,CN(C)/C=C(\C#N)C(=O)c1cccnc1Oc1ccc(F)cc1F,-4.48%
9,C=CCNc1nc(N)c(C(=C(C#N)C#N)c2ccccc2)s1,-9.14%
10,Cc1nc2cc(NC(=O)CSc3nc4c(C)cccc4cc3C#N)ccc2s1,-34.1%
11,Cn1nc(-c2ccccc2)c(CSc2cccc(Cl)c2)c1Cl,-5.77%
12,COc1ccc2ccccc2c1CNCc1ccccn1,-6.16%
13,CN1CCN(c2ccc(NC(=O)COc3ccc(Cl)cc3Cl)cc2)CC1,3%
14,CCOc1[nH]n(-c2ccc(Cl)cc2)c(=O)c1C=Nc1ccc(O)cc1,-12.9%
15,CCCCNc1nc2c(c(=O)[nH]c(=O)n2C)n1CCOc1ccccc1,-13.6%
16,COc1ccc(C2Nc3ccccc3C(=O)N2Cc2ccccc2)cc1Cn1nnc2ccccc21 (configuration not stated),-11.2%
17,CCCc1nc2scc(-c3ccc(C)cc3)c2c(=O)n1N,5.26%
18,CN(C)/C=C/C(=O)c1ccccc1F,-7.63%
19,Cc1ccc(-c2nc(CS(=O)CC(=O)NC3CCCC3)c(C)o2)cc1 (configuration not stated),62.6% (active)
20,Cc1ccc(S(=O)(=O)c2c(COC(=O)c3cccc(Cl)c3)c(-c3ccccc3)nn2C)cc1,3.59%
21,CCc1ccccc1NC(=O)c1cccs1,-6.58%
22,COc1ccc(CC(=O)Nc2sc(Cc3ccccc3)c(C)c2C(N)=O)cc1,-12%
23,Cc1c(Nc2nc3ccccc3nc2NS(=O)(=O)c2cccs2)c(=O)n(-c2ccccc2)n1C,-2.91%
24,O=C(/C=C/c1ccccc1)N/C(=C/c1ccccc1)C(=O)Nc1ccccc1O,-4.44%
25,Cc1ccc(S(=O)(=O)N(C)CC(=O)NC2CCCC2)cc1,-5.15%

row,SMILES,inhibition
1,COc1ccc(-c2cc(C3CCN(c4ncccc4[N+](=O)[O-])CC3)[nH]n2)cc1,-0.7%
2,Cc1ccc2nc(SC(C)C(=O)NCc3ccco3)[nH]c2c1 (configuration not stated),1.32%
3,CN(CCC#N)c1ncnc2scc(-c3ccccc3)c12,54.3% (active)
4,CCCOn1c(-n2nc(C)cc2C)nc2ccccc2c1=O,-12.7%
5,COc1cccc(/C=N/NC(=O)C(=O)N2CCCC2)c1,-9.34%
6,CNC(=O)CN1C(=O)c2ccccc2S1(=O)=O,58.4% (active)
7,CN(C(=O)CSc1nnc(N)s1)c1c(N)n(Cc2ccccc2)c(=O)[nH]c1=O,-0.95%
8,Cc1ccc(C(=O)NCCNS(=O)(=O)c2ccccc2)cc1,-5.51%
9,COc1nc(-c2ccc(Cl)cc2)ccc1-c1noc(-c2cccs2)n1,-90.7%
10,CCC(C)(C)n1nnnc1CN1CCN(c2nc3ccc(C)cc3cc2C#N)CC1,-9.44%
11,O=C(CN1C(=O)c2ccccc2S1(=O)=O)N1CCc2ccccc21,-11.2%
12,Cc1ccc(Cc2cnc(NC(=O)/C(C#N)=C/c3ccc(-c4cccc([N+](=O)[O-])c4)o3)s2)cc1,-5.56%
13,CC1=CC(=O)C=CC1(C)C(Cl)(Cl)Cl (configuration not stated),-6.25%
14,COc1ccc(-c2nc(CS(=O)CC(=O)N3CCc4ccccc4C3)c(C)o2)cc1 (configuration not stated),-0.36%
15,Cc1ccccc1-n1c(C)cc(/C=N/NC(=O)c2ccc(CN3CCOCC3)cc2)c1C,-16%
16,N#CCCN(CCC#N)c1nnc(-c2ccccc2)s1,-13.8%
17,O=C(Nc1ccc2c(c1)OCCO2)C(c1ccc(F)cc1)N1CCCCC1 (configuration not stated),1.96%
18,O=C(NCCCN1CCOCC1)c1cc2c(s1)CCC2,12.4%
19,Cc1cc(C)c2c3c(sc2n1)C(c1ccccc1)C(C#N)=C(N)O3 (configuration not stated),-9.36%
20,Cn1c(=O)c2c(SCC(=O)N3CCOCC3)nc(C3CC3)nc2n(C)c1=O,36.6%
21,Fc1ccccc1COc1ccccc1CNCc1ccncc1,-5.47%
22,COc1ccc(Nc2nc(Cl)nc(NCc3ccco3)n2)cc1,-10.4%
23,Cc1ccccc1CSCCNC(=O)c1ccc(N(C)S(=O)(=O)c2ccccc2)cc1,57.1% (active)
24,CCC(C)NC(=O)CCCc1ccccc1 (configuration not stated),3.26%
25,O=C(CNC(=O)Cc1ccccc1)NCC(=O)OCC(=O)c1ccccc1Cl,-4.92%

row,SMILES,inhibition
1,COc1ccc(CN(Cc2ccco2)S(=O)(=O)c2ccc(S(=O)(=O)N3CCCC3)cc2)cc1,-1.36%
2,Cc1ccc(S(=O)(=O)NCC(C)NS(C)(=O)=O)cc1 (configuration not stated),-7.03%
3,C=CCn1cnc2scc(-c3ccccc3)c2c1=O,-17.6%
4,CC/C(=N/Nc1ccccc1)c1cnnc(SC)n1,-14.3%
5,O=C(c1cccc(F)c1)N1CCC(O)(c2cccnc2)CC1,-11.3%
6,O=C(Nc1ccc(F)c(Cl)c1)C1CCN(S(=O)(=O)c2cccnc2)CC1,-7.65%
7,CCn1c(SCC(=O)Nc2ccc(OC)c(OC)c2)nnc1-c1c[nH]c2ccccc12,-21.5%
8,Cc1c(Cl)c([N+](=O)[O-])nn1Cc1ccc(C(=O)N/N=C\c2cc(Cl)ccc2O)o1,-11.3%
9,Cc1nn(C)c(Oc2ccccc2)c1[N+](=O)[O-],-6.21%
10,O=C(c1ccc(F)cc1)c1c[nH]c(C(=O)NCc2cccnc2)c1,3.12%
11,CCOC(=O)C1=C(NC(=S)NC(=O)c2ccccc2)c2ccccc2CC1(C)C,5.6%
12,O=S(=O)(c1cnccc1N1CCN(/N=C/c2ccc(Br)cc2)CC1)N1CCCCC1,-2.5%
13,CCOC(=O)N1CCC(N(CCOC)C(=O)Nc2ccc(C)c(C)c2)CC1,-7.06%
14,CC1CCN(c2ccc(S(=O)(=O)Nc3cc(C(=O)O)cc(C(=O)O)c3)cc2[N+](=O)[O-])CC1,-8.56%
15,CCOC(=O)Cc1csc(NC(NC(=O)OCC)(C(F)(F)F)C(F)(F)F)n1,-10.9%
16,CCn1c(C)nc2c1C(=O)c1ccccc1C2=O,-6.21%
17,CCCc1nnc(NC(=O)c2cccs2)s1,-6.49%
18,CNC(=O)CSc1nnc(CCc2ccccc2)n1-c1ccccc1,-5.54%
19,Cc1ccnc(N2C(=O)c3ccccc3C2Nc2ccc3c(c2)OCCO3)c1 (configuration not stated),75.7% (active)
20,COc1ccc(-n2c(SCC(=O)NCc3ccco3)nnc2-c2c[nH]c3ccccc23)cc1,-3.5%
21,Cc1cccc(S(=O)(=O)CC(=O)Nc2nc(-c3ccccc3)cs2)c1,-1.62%
22,COc1ccc(-c2nc(CS(=O)CC(=O)NCc3cccnc3)c(C)o2)cc1OC (configuration not stated),78.2% (active)

# — PubChem BioAssay AID619 (University of Pittsburgh Molecular Library Screening Center, 2007)
